From PubChem BioAssay (EPA / NIEHS)
“And” between values parts separate entries of the source, which are not always exact repeats. Equal values may be shown once. Inconclusive results are not listed. The source made the active and inactive calls. Rule for the calls, unless noted: active = hit-call score of the fitted dose curve at least 0.9, where 1 is the maximum; inconclusive = response in the unintended direction; inactive = score below 0.9.

Tests used:
[1] = test system: SRY-box transcription factor 17 (SOX17) Protein Expression, Deisenroth Lab, SOX17 (gene 64321); assay: CCTE_Deisenroth_DEVTOX-GLR_legacy_Sox17: (Legacy) CCTE's DevTox GLR-Endo Assay Evaluation of SRY-box transcription factor 17 (SOX17) Protein Expression, Deisenroth Lab (AID 2284341; active = hit-call score of the fitted dose curve at least 0.9, where 1 is the maximum; inactive = score below 0.9); conditions: actives raise or lower the signal
How it was run: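 RUES2-GLR human pluripotent cells, seeded 24 h, then differentiated 48 h in defined media with two chemical exposures 24 h apart (1 nM - 200 uM, 10 points). Sox17+ fraction from high-content fluorescence imaging; bidirectional fit versus 0.2% DMSO.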

[2] = test system: SRY-box transcription factor 2 (SOX2) Protein Expression, Deisenroth Lab, SOX2 (gene 6657); assay: CCTE_Deisenroth_DEVTOX-GLR_legacy_Sox2: (Legacy) CCTE's DevTox GLR-Endo Assay Evaluation of SRY-box transcription factor 2 (SOX2) Protein Expression, Deisenroth Lab (AID 2284346; active = hit-call score of the fitted dose curve at least 0.9, where 1 is the maximum; inactive = score below 0.9)
How it was run: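 hPSC RUES2-GLR, 384-well; 24 h seed → 48 h endoderm differentiation, 2 doses q24h, 1 nM–200 uM. Fix, nuclear dye, 5 fields/well. Sox2+ cells/cell count; cell positive if >5x BMAD over endoderm ctrl; gain direction vs DMSO.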

SERPINA7 (gene 6906) = assay: CCTE_GLTED_hTBG: CCTE's human Thyroxine-binding Globulin (TBG) Inhibition Assay, Great Lakes Toxicology and Ecology Division (GLTED) Lab (AID 2284343);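 note: active chemicals lower fluorescence versus DMSO baseline by displacing probe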
How it was run: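 Human TBG incubated 2 h with test chemical; displacement of ANSA probe read by fluorescence, 380 nm excitation/475 nm emission. Loss of signal relative to DMSO.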

[3] = CCTE_Mundy_HCI_iCellGluta_NOG_NeuronCount: CCTE's Neurite Outgrowth Assay in iCellGluta cells for Neuron Count, Mundy Lab (AID 2284340);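 note: cells fixed about 48 h after compound addition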
How it was run: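 Neuron count read by automated high-content imaging of Hoechst 33342 and betaIII-tubulin/Alexa Fluor-488 labelling in human iPSC glutamatergic neurons. Activity fitted relative to DMSO.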

[4] = CCTE_Mundy_HCI_iCellGluta_NOG_NeuriteCount: CCTE's Neurite Outgrowth Assay in iCellGluta cells for Neurite Count, Mundy Lab (AID 2284342);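 note: chemical exposure about 48 hours starting 2 hours after plating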
[5] = test system: SRY-box transcription factor 2 (SOX2) Protein Expression, Deisenroth Lab, SOX2 (gene 6657); assay: CCTE_Deisenroth_DEVTOX-GLR_Endo_SOX2: CCTE's DevTox GLR-Endo Assay Evaluation of SRY-box transcription factor 2 (SOX2) Protein Expression, Deisenroth Lab (AID 2284412)
Experimental: CCTE_Deisenroth_DEVTOX-GLR_Endo assay is a cell-based, multiplex-readout assay that uses RUES2-GLR, a human pluripotent cell line, with measurements taken at 48 hours after chemical dosing in a 384-well microplateCCTE_Deisenroth_DEVTOX-GLR_Endo_SOX2 is 1 of 4 assay components calculated from the CCTE_Deisenroth_DEVTOX-GLR_Endo assay and it measures the percentage of cells in an ectoderm state. Using a type of inducible fluorescent protein reporter, gain-of-signal activity can be used to understand changes in gene expression with fluorescent microscopy. The percentage SOX2+ cells are determined by calculating the number of SOX2+ cells divided by the cell count. To generalize the intended target to other relatable targets, this assay component is annotated to the transcription factor intended target family, where the subfamily is SRY-related HMG-box.Data from the assay component CCTE_Deisenroth_DEVTOX-GLR_Endo_SOX2 was analyzed as 1 assay endpoint. The endpoint is the percent SOX2+ cell population minus the 0.2% DMSO control in the CCTE_Deisenroth_DEVTOX-GLR_Endo assay. Furthermore, this assay endpoint can be referred to as a secondary readout, because this assay has produced multiple assay endpoints where this one serves as a measure of ectoderm differentiation.
All assay protocols are aligned to the DevTox GLR-Endo assay workflow. Cells are seeded into 384-well microplates for 24 hours prior to initiating differentiation in defined media for a total duration of 48 hours. A total of two chemical exposures are administered in 24-hour intervals during the 48-hour differentiation period. At the assay termination point, cells are fixed and stained with a fluorescent dye demarcating the nucleus. High-content imaging is used to acquire brightfield and fluorescent channel images across 5 fields per well. Cell identification and mean biomarker fluorescence intensities are calculated with image analysis software to determine the total cell counts for viability assessment and the biomarker expression frequency for each lineage-dependent assay. A typical experimental design tests a 10-point concentration series (1 nM - 200 uM) for 28 compounds in single technical replicate. Assay plate controls include non-differentiated pluripotent cells (baseline control), lineage-specific differentiated cells (differentiation control), and DMSO solvent exposed differentiated cells (solvent control). Experiments typically comprise a minimum of four experimental replicates (n=4).

[6] = VALA_TUBIPS_Antagonist_CellCount: Viability Assessment in the VALA Sciences human iPS-derived Endothelial Tubule Formation (TUBIPS) Antagonism Assay (AID 2284335)
Experimental: VALA_TUBIPS_Agonist is a cell-based, multiplexed assay that uses human iPS-derived endothelial cells (iPSC). Measurements were taken 72 hours after chemical dosing in a 96-well plate.VALA_TUBIPS_Antagonist_CellCount is the one of two assay components measured from the VALA_TUBIPS_Antagonist assay. It is designed to make measurements of viability, a form of viability reporter, as detected with fluorescence intensity signals by HCS Fluorescent Imaging technology. Data from the assay component VALA_TUBIPS_Antagonist_CellCount was analyzed at the endpoint, VALA_TUBIPS_Antagonist_CellCount, in the positive analysis fitting direction relative to DMSO as the negative control and baseline of activity. Using a type of viability reporter, loss-of-signal activity can be used to understand viability. To generalize the intended target to other relatable targets, this assay endpoint is annotated to the cell cycle intended target family, where the subfamily is cell count.
This HUVEC-HDF assay was designed to detect chemical suppression of tubulogenesis, i.e. antagonism. To measure tubulogenesis antagonism, HUVEC cells were co-cultured with HDF cells at a 1:3 ratio for 3-days in 10 ng/ml VEGF (i.e., favorable conditions with growth factors), then changed to assay medium containing 10 ng/ml VEGF and ToxCast compounds for an additional 3-day period. […]

[7] = VALA_TUBHUV_Agonist_TubuleLength: VALA Sciences human Umbilical Vein Endothelial Tubule Formation (TUBHUV) Agonism Assay (AID 2284337)
How it was run: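 HUVEC co-cultured with fibroblasts (1:3) 3 days in 10 ng/ml VEGF, then 3 days with compound plus VEGF; 0.1 % DMSO neutral control. Fixed, nuclear and CD31 stained; tubule length by fluorescence imaging.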

[8] = VALA_TUBIPS_Agonist_CellCount: Viability Assessment in the VALA Sciences human iPS-derived Endothelial Tubule Formation (TUBIPS) Agonism Assay (AID 2284338)
[9] = VALA_MIGHUV1_ScratchOnly_WoundArea: VALA Sciences human Umbilical Vein Endothelial Cell Migration (MIGHUV) Assay, Area of Scratch Wound Inhibited Recovery (AID 2284336)
Experimental: VALA_MIGHUV1_ScratchOnly is a cell-based, multiplexed assay that uses umbilical vein-derived endothelial cells (HUVEC). Measurements were taken 24 hours after chemical dosing in a 96-well plate.VALA_MIGHUV1_ScratchOnly_WoundArea is the one of two assay components measured from the VALA_MIGHUV1_ScratchOnly assay. It is designed to make measurements of endothelial migration, a form of morphology reporter, as detected with fluorescence intensity signals by HCS Fluorescent Imaging technology. Data from the assay component VALA_MIGHUV1_ScratchOnly_WoundArea was analyzed at the endpoint, VALA_MIGHUV1_ScratchOnly_WoundArea, in the positive analysis fitting direction relative to DMSO as the negative control and baseline of activity. Using a type of morphology reporter, gain-of-signal activity can be used to understand developmental effects. To generalize the intended target to other relatable targets, this assay endpoint is annotated to the neurodevelopment intended target family, where the subfamily is migration.
Cells were seeded on 384-well microplates (day-0) at a density of 9000 cells per well for detection of wound area recovery or 4000 cells per well for detection of beta-catenin (CTNB) immunoreactivity and incubated in Endothelial Cell Growth Medium (CAI, San Diego; catalog 211-500). […]

O=C1CCC(N2C(=O)c3ccccc3C2=O)C(=O)N1 (stereo not drawn)
AC50 [1]: 1.44 µM (active)
outcome [2]: inactive

O=C(O)c1cc(N=Nc2ccc(S(=O)(=O)Nc3ccccn3)cc2)ccc1O
outcome [1]: inactive
AC50 (SERPINA7 (gene 6906)): 15.9 µM (active)
outcome [2]: inactive

NC(=O)NO
outcome [1]: inactive
outcome [2]: inactive

CC[C@H]1OC(=O)[C@H](C)[C@@H](O[C@H]2C[C@@](C)(OC)[C@@H](O)[C@H](C)O2)[C@H](C)[C@@H](O[C@@H]2O[C@H](C)C[C@H](N(C)C)[C@H]2O)[C@](C)(O)C[C@@H](C)C(=O)[C@H](C)[C@@H](O)[C@]1(C)O
outcome [3]: inactive
outcome [4]: inactive

Cn1c(=O)c2c(ncn2C)n(C)c1=O
outcome [1]: inactive
outcome [2]: inactive
AC50 [5]: 33.8 µM (active)

Oc1ccc2c(c1)-c1ccccc1C2
AC50 (SERPINA7 (gene 6906)): 19.4 µM (active)

C[C@](N)(Cc1ccc(O)c(O)c1)C(=O)O
outcome [1]: inactive
outcome [2]: inactive
outcome [5]: inactive

O=P(OC(CCl)CCl)(OC(CCl)CCl)OC(CCl)CCl
outcome [6]: inactive
outcome [7]: inactive
outcome [8]: inactive
outcome [3]: inactive
outcome [4]: inactive
AC50 (SERPINA7 (gene 6906)): 3.27 µM (active)

Nc1ccc(Nc2ccccc2)cc1
AC50 (SERPINA7 (gene 6906)): 50 µM (active)

Nc1nc2ncc(CNc3ccc(C(=O)N[C@@H](CCC(=O)O)C(=O)O)cc3)nc2c(=O)[nH]1
outcome [1]: inactive
outcome [2]: inactive
outcome [5]: inactive

CC[C@H](C)C(=O)O[C@H]1C[C@@H](C)C=C2C=C[C@H](C)[C@H](CC[C@@H]3C[C@@H](O)CC(=O)O3)[C@H]21
AC50 [1]: 7.97 µM (active)
AC50 [2]: 41.7 µM (active)
AC50 [5]: 62.1 µM (active)

O=C(O)c1cccc(Oc2ccccc2)c1
AC50 (SERPINA7 (gene 6906)): 19.2 µM (active)

CC(C)c1cccc(C(C)C)c1N1C(=O)c2ccc(O)cc2C1=O
AC50 [9]: 5.98 µM (active) and 22.1 µM (active)
AC50 [7]: 85 µM (active) and 7.58 µM (active)
AC50 [8]: 80.2 µM (active)
